Values joined by “and” are separate entries in the source; they are usually repeats but may differ in a detail not shown here. Equal values may be shown once. Some compounds were tested as several samples or in several runs, with calls that do not always agree. Active and inactive are the calls of the source. Entries that show only a call come without a potency. Unless noted, calls follow the shape of the dose curve; as a rule, active = well fitted curve in the direction sought with a large enough effect in the repeat runs; inconclusive = weak or mixed curves; inactive = no such curve, though single readings can be large; an effect the other way counts as inactive or inconclusive.
Tests used:
[1] = qHTS assay to identify small molecule antagonists of the thyroid receptor (TR) signaling pathway - cell viability counter screen (AID 743064); also: nearly all actives have a fitted effect of over 50% in size; also: potency is read from the fitted curve at half-maximal effect
Summary of the method: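 Fluorescence from CellTiter-Fluor, added after 23.5 h exposure at 37 °C, reported viability of GH3.TRE-Luc cells co-treated with compound and 1 nM T3. Measured in the same wells as the luciferase TR readout.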

[2] = qHTS assay to identify small molecule antagonists of the thyroid receptor (TR) signaling pathway (AID 743065); also: nearly all actives have a fitted effect of over 55% in size; also: potency is read from the fitted curve at half-maximal effect
Summary of the method: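 GH3.TRE-Luc rat pituitary cells (two TREs driving luciferase) were dosed with compound, then stimulated with 1 nM T3 (final) for 23.5 h at 37 C. ONE-Glo luminescence was the read-out, with CellTiter-Fluor fluorescence as the cytotoxicity counter-screen.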

[3] = system: thyroid hormone receptor (rat, GH3 cells); assay: qHTS assay to identify small molecule agonists of the thyroid receptor (TR) signaling pathway (AID 743066; calls by dose curve)
[4] = molecular target: Estrogen receptor (Homo sapiens) (UniProt P03372); assay: qHTS assay to identify small molecule antagonists of the estrogen receptor alpha (ER-alpha) signaling pathway (AID 743069; active = well fitted curve in the direction sought with a large enough effect in the signal ratio in the repeat runs, not every such curve was filed as active; inconclusive = weak or mixed curves, or effect the other way; inactive = no such curve, though single readings can be large or run the other way; the % refers to the signal ratio; also: potency is read from the fitted curve at half-maximal effect)
Summary of the method: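 Reporter cells (ER-alpha-bla, HEK293 background) are conditioned overnight in stripped-serum medium (2% charcoal-stripped FBS). Compound and 17beta-estradiol exposure runs 18 hr at 37C, 5% CO2.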

[5] = qHTS assay to identify small molecule antagonists of the estrogen receptor alpha (ER-alpha) signaling pathway - cell viability counter screen (AID 743074; calls by dose curve;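 also: HEK293 cells carrying ER-alpha-UAS-bla reporter stimulated with 17beta-estradiol; nearly all actives have a fitted effect of over 45% in size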; also: potency is read from the fitted curve at half-maximal effect)
[6] = molecular target: Estrogen receptor (Homo sapiens) (UniProt P03372); assay: qHTS assay to identify small molecule agonists of the estrogen receptor alpha (ER-alpha) signaling pathway (AID 743075; calls by dose curve;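 also: HEK293 GripTite cells with ER-alpha and UAS-driven beta-lactamase reporter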; also: potency is read from the fitted curve at half-maximal effect); details: HEK293 ER-alpha-UAS-bla, beta-lactamase FRET ratio, 18 h; activation: at 70.1 µM (top of the series)
[7] = molecular target: Estrogen receptor (Homo sapiens) (UniProt P03372); assay: qHTS assay to identify small molecule agonists of the estrogen receptor alpha (ER-alpha) signaling pathway using the BG1 cell line (AID 743079); details: BG1Luc4E2 cells, ERE-luciferase agonist, 22 h; also: nearly all actives have a fitted effect of over 20% in size; also: potency is read from the fitted curve at half-maximal effect
[8] = qHTS assay to identify small molecule antagonists of the estrogen receptor alpha (ER-alpha) signaling pathway using the BG1 cell line (AID 743080; calls by dose curve; also: nearly all actives have a fitted effect of over 25% in size; also: potency is read from the fitted curve at half-maximal effect)
Summary of the method: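 Antagonist mode: compounds in DMSO were pinned onto BG1-Luc-4E2 cells alongside 17beta-estradiol agonist, incubated 21.5 h, and ERE-driven luciferase measured with ONE-Glo. Cytotoxicity was multiplexed using CellTiter-Fluor fluorescence.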

[9] = qHTS assay to identify small molecule antagonists of the estrogen receptor alpha (ER-alpha) signaling pathway using the BG1 cell line - cell viability counter screen (AID 743081);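 also: compound given together with 17beta-estradiol as the ER stimulus; nearly all actives have a fitted effect of over 45% in size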; also: potency is read from the fitted curve at half-maximal effect
[10] = molecular target: Aromatase (Homo sapiens) (UniProt P11511); assay: qHTS assay to identify aromatase inhibitors (AID 743083); also: nearly all actives have a fitted effect of over 55% in size; also: potency is read from the fitted curve at half-maximal effect
Chain of Aromatase (Homo sapiens) (P11511 whole entry, looked up): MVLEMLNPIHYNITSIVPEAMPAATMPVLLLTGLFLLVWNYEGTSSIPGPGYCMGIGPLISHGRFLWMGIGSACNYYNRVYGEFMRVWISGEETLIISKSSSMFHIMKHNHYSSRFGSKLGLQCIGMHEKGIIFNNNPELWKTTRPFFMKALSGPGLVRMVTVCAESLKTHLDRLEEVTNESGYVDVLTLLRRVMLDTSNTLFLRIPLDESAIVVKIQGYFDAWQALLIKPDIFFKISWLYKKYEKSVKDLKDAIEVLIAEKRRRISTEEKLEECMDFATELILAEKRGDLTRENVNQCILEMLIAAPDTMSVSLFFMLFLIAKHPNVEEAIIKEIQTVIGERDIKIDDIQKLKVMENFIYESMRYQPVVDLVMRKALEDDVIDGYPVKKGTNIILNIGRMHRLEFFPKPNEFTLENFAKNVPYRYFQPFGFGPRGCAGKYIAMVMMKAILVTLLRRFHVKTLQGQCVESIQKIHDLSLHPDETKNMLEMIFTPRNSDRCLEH

Chain of Estrogen receptor (Homo sapiens) (P03372 whole entry, looked up): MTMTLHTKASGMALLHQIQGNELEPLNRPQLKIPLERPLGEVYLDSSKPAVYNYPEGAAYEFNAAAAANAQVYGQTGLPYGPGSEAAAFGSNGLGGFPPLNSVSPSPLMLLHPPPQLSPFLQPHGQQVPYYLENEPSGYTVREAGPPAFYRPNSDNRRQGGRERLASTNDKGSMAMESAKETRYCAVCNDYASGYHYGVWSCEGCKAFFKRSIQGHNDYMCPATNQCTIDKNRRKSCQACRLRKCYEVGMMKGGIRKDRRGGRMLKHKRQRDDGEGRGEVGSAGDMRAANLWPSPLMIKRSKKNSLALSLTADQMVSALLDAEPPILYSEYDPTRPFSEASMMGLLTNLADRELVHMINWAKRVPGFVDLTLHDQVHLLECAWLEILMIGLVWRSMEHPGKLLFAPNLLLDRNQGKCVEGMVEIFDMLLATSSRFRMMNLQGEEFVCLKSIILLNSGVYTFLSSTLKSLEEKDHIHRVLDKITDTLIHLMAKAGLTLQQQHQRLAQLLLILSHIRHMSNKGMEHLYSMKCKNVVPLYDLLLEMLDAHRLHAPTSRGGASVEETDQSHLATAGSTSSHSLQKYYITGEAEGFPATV

O=C(c1ccc(O)cc1O)c1ccc(O)cc1O
Potency [1]: inactive
Potency [2]: 30.7 µM (active) and 54.5 µM (active)
Potency [3]: inactive
Potency [4]: inactive
Potency [5]: inactive
Potency [6]: 11 µM [inconclusive] (active) and 9.77 µM [inconclusive] (active)
Potency [7]: 4.33 µM (active) and 15.4 µM (active)
Potency [8]: inactive
Potency [9]: inactive
Potency [10]: inactive

CC(=O)SC[C@@H](Cc1ccccc1)C(=O)NCC(=O)OCc1ccccc1
Potency [1]: inactive
Potency [2]: inactive
Potency [3]: inactive
Potency [4]: inactive
Potency [5]: inactive
Potency [6]: inactive
activation ([7]; at 32.5 µM (top of the series)): 3.92% (inactive)
Potency [8]: inactive
Potency [10]: inactive

O=c1[nH]cnc2nc[nH]c12
Potency [1]: inactive
Potency [2]: inactive
Potency [3]: inactive
Potency [4]: inactive
Potency [5]: inactive
Potency [6]: inactive
activation ([7]; at 70.3 µM (top of the series)): 8.82% (inactive)
Potency [8]: inactive
Potency [9]: inactive
Potency [10]: inactive

Cc1cc2c(cc1C(F)(F)F)N(C(=O)Nc1ccc(Oc3cccnc3C)nc1)CC2
Potency [1]: inactive
Potency [2]: 22 µM (active)
Potency [3]: inactive
Potency [4]: inactive
Potency [5]: inactive
Potency [6]: inactive
Potency [9]: inactive

O=[N+]([O-])c1ccccc1Nc1ccccc1
Potency [1]: inactive
Potency [2]: inactive
Potency [3]: inactive
Potency [4]: inactive
Potency [5]: inactive
Potency [6]: inactive
activation ([7]; at 70.3 µM (top of the series)): 4.1% (inactive)
Potency [8]: inactive
Potency [9]: inactive

CC(=O)N1CCN(c2ccc(OC[C@H]3CO[C@](Cn4ccnc4)(c4ccc(Cl)cc4Cl)O3)cc2)CC1
Potency [1]: inactive and 21.7 µM (active)
Potency [2]: 26.6 µM (active) and 15.4 µM (active)
Potency [3]: inactive
Potency [4]: inactive
Potency [5]: inactive and 43.6 µM (active)
Potency [6]: inactive
Potency [8]: 13.3 µM (active)
Potency [9]: inactive
Potency [10]: inactive

CCCCCCCCCCCC[N+](C)(C)CCCCCCCCCCCC
Potency [1]: 24.3 µM (active)
Potency [2]: 17.2 µM (active)
Potency [3]: inactive
Potency [4]: inactive
Potency [5]: 24.5 µM (active)
Potency [9]: 68.6 µM (active)
Potency [10]: 17.2 µM (active)

Clc1ccccc1C(c1ccccc1)(c1ccccc1)n1ccnc1
Potency [1]: 8.04 µM (active) and 21.7 µM (active)
Potency [2]: 3.59 µM (active) and 3.86 µM (active)
Potency [3]: inactive
Potency [4]: 6.44 µM [inconclusive] (active) and 15.5 µM [inconclusive] (active)
Potency [5]: inactive and 54.9 µM (active)
Potency [6]: inactive
activation ([7]; at 32.5 µM (top of the series)): -14.7% (inactive)
Potency [9]: inactive
Potency [10]: 4.52 µM (active) and 6.86 µM (active)

COc1c(C)c2c(c(O)c1C/C=C(\C)CCC(=O)O)C(=O)OC2
Potency [1]: 0.717 µM (active)
Potency [2]: 0.507 µM (active)
Potency [3]: inactive
Potency [4]: 0.512 µM [inconclusive] (active)
Potency [5]: inactive
Potency [9]: inactive
Potency [10]: inactive

NNC(=O)c1cccc(C(=O)NN)c1
Potency [1]: inactive
Potency [2]: inactive
Potency [3]: inactive
Potency [4]: inactive
Potency [5]: inactive
Potency [6]: inactive
activation ([7]; at 70.3 µM (top of the series)): 4.33% (inactive)
Potency [8]: inactive
Potency [9]: inactive
Potency [10]: inactive

CCCCN1CCCC[C@H]1C(=O)Nc1c(C)cccc1C
Potency [1]: inactive
Potency [2]: inactive
Potency [3]: inactive
Potency [4]: inactive
Potency [5]: inactive
Potency [6]: inactive
activation ([7]; at 70.3 µM (top of the series)): -9.26% (inactive)
Potency [8]: inactive
Potency [9]: inactive
Potency [10]: inactive

Nc1ccccc1O
Potency [1]: 26.9 µM (active)
Potency [2]: 42.7 µM (active)
Potency [3]: inactive
Potency [4]: inactive
Potency [5]: inactive
Potency [6]: inactive
Potency [10]: 67.7 µM (active)

O=C(O)c1cc(O)c2c(c1)C(=O)c1cccc(O)c1C2=O
Potency [1]: inactive
Potency [2]: inactive
Potency [3]: inactive
Potency [4]: inactive
Potency [5]: inactive
Potency [6]: inactive
Potency [7]: 39.7 µM (active)
Potency [8]: inactive
Potency [10]: inactive

O=c1cccccc1O
Potency [1]: 19.7 µM (active)
Potency [2]: 17.6 µM (active)
Potency [3]: inactive
Potency [4]: inactive
Potency [5]: inactive
Potency [6]: inactive
activation ([7]; at 95 µM (top of the series)): -8.54% (inactive)
Potency [9]: inactive

CC(=O)S[C@@H]1CC2=CC(=O)CC[C@]2(C)[C@H]2CC[C@@]3(C)[C@@H](CC[C@@]34CCC(=O)O4)[C@H]12
Potency [1]: 27.3 µM (active)
Potency [2]: 26.6 µM (active) and 27.3 µM (active)
Potency [3]: inactive
Potency [4]: 12.3 µM [inconclusive] (active)
Potency [5]: inactive
Potency [6]: inactive
activation ([7]; at 70.3 µM (top of the series)): 7.41% (inactive) and -17.9% (inactive)
Potency [8]: inactive and 48.6 µM (active)
Potency [9]: inactive
Potency [10]: 26.6 µM (active) and 27.3 µM (active)

CCC(C)(C)C1CCCCC1OC(C)=O (stereo not drawn)
Potency [1]: inactive
Potency [2]: inactive
Potency [3]: inactive
Potency [4]: inactive
Potency [5]: inactive
Potency [6]: inactive
activation ([7]; at 70.3 µM (top of the series)): 7.91% (inactive)
Potency [8]: inactive
Potency [9]: inactive
Potency [10]: inactive

O=C(NO)C1(NS(=O)(=O)c2ccc(Oc3ccc(F)cc3)cc2)CCOCC1
Potency [1]: inactive
Potency [2]: inactive
Potency [3]: inactive
Potency [4]: inactive
Potency [5]: inactive
Potency [6]: inactive
Potency [9]: inactive
Potency [10]: inactive

COc1ccc(-c2ccc3cc(C(=O)O)ccc3c2)cc1C12CC3CC(CC(C3)C1)C2
Potency [1]: 1.68 µM (active)
Potency [2]: 1.33 µM (active)
Potency [3]: inactive
Potency [4]: 7.56 µM [inconclusive] (active)
Potency [5]: inactive
Potency [6]: inactive
activation ([7]; at 70.3 µM (top of the series)): -4.61% (inactive)
Potency [8]: 0.376 µM (active)
Potency [9]: inactive

From PubChem BioAssay (Tox21)
